Laboratory results from PubChem BioAssay (Tox21).
Records with an inconclusive call do not appear. Calls of active or inactive are those of the source. Unless noted, calls come from the whole dose curve; as a rule, active = well fitted curve in the direction sought with a large enough effect in the repeat runs; inconclusive = weak or mixed curves; inactive = no such curve, though single readings can be large; an effect the other way counts as inactive or inconclusive.

Experiments:
[1] = qHTS RealTime-Glo MT Cell Viability Assay in HEK293 cells - 24 hour (AID 1224886); note: top concentration of the series differs between compounds; nearly all actives have a fitted effect of over 50% in size
Summary of the method: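 Viability tracked continuously by luminescence as live cells reduce a prosubstrate for NanoLuc; HEK293 cells preincubated 5 h, compound-treated at 37 C, and read at 0, 8, 16, 24, 32 and 40 h.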

[2] = qHTS RealTime-Glo MT Cell Viability Assay in HEK293 cells - 8 hour (AID 1224887); note: top concentration of the series differs between compounds; nearly all actives have a fitted effect of over 50% in size
Summary of the method: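 600 cells/well were plated with the nonlytic NanoLuc/prosubstrate reagent, pre-incubated 5 h, then given 23 nL of compound in DMSO. Incubation at 37 C for 40 h, with luminescence from viable-cell-reduced substrate read repeatedly from 0 h.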

[3] = A CellTox Green Cytotoxicity Assay to monitor cytotoxicity in HEK293 cells - 16 hour (AID 1224888); note: nearly all actives have a fitted effect of over 35% in size
Summary of the method: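 HEK293 cells, 600/well, were preincubated 5 hours and then exposed to compounds at 37 C for up to 40 hours. A cell-impermeant cyanine dye staining dead-cell DNA was read by fluorescence at 0, 8, 16, 24, 32 and 40 h time points.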

[4] = qHTS RealTime-Glo MT Cell Viability Assay in HepG2 cells - 0 hour (AID 1224889); note: nearly all actives have a fitted effect of over 50% in size
Summary of the method: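 Viability was tracked continuously by NanoLuc luminescence from prosubstrate reduced by living HepG2 cells, at successive time points over 40 h of compound exposure. Cells with reagent were preincubated 5 h at 37 °C before compound addition.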

[5] = A CellTox Green Cytotoxicity Assay to monitor cytotoxicity in HepG2 cells - 8 hour (AID 1224890); note: nearly all actives have a fitted effect of over 45% in size
Summary of the method: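 HepG2 cells, 600/well, preincubated 5 h with CellTox Green dye, then exposed to Tox21 compounds in DMSO at 37 C for up to 40 h. Dead-cell DNA fluorescence read at the indicated time point.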

[6] = qHTS assay to identify small molecule antagonists of the estrogen receptor alpha (ER-alpha) signaling pathway using the BG1 cell line in the presence of 0.1 nM 17-beta-estradiol - cell viability counter screen (AID 1259241); note: nearly all actives have a fitted effect of over 40% in size
Summary of the method: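 In this screen, hormone-deprived VM7Luc4E2 cells were seeded at 4,000 per well, dosed with compound and 0.1 nM estradiol final, and incubated 22 hr at 37C and 5% CO2; fluorogenic live-cell protease signal reported viability.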

[7] = qHTS assay to identify small molecule antagonists of the androgen receptor (AR) signaling pathway using the MDA cell line in the presence of 0.5 nM R1881 - cell viability counter screen (AID 1259242); note: nearly all actives have a fitted effect of over 45% in size
Summary of the method: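 MDA-kb2 cells (MMTV-luciferase, AR/GR responsive) were treated with compounds plus 0.5 nM R1881 (final) for 16 hr at 37C, 0% CO2. Viability was then read in the same wells as live-cell protease fluorescence (CellTiter-Fluor, 30 min).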

[8] = target: Androgen receptor (Homo sapiens) (UniProt P10275); assay: qHTS assay to identify small molecule antagonists of the androgen receptor (AR) signaling pathway using the MDA cell line in the presence of 0.5 nM R1881 (AID 1259243); note: nearly all actives have a fitted effect of over 50% in size
Summary of the method: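 MDA-kb2 cells (MMTV-luciferase, responsive to AR and GR) at 3,000/well, rested 5 h at 37C, 0% CO2, then given compounds plus 0.5 nM R1881 (final) for 16 hr. Luciferase read with ONE-Glo after 30 min at room temperature.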

[9] = target: Estrogen receptor (Homo sapiens) (UniProt P03372); assay: qHTS assay to identify small molecule antagonists of the estrogen receptor alpha (ER-alpha) signaling pathway using the BG1 cell line in the presence of 0.1 nM 17-beta-estradiol (AID 1259244); note: nearly all actives have a fitted effect of over 50% in size
Summary of the method: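 VM7Luc4E2 cells (endogenous full-length ER-alpha, 4×ERE-luciferase), kept 5 days in phenol red-free, charcoal-stripped FBS medium; 4,000 cells/well. Compounds added with 0.1 nM (final) 17beta-estradiol, 22 hr at 37C; luminescence read with ONE-Glo after 30 min.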

[10] = qHTS assay to identify small molecule HDAC inhibitors (AID 1259364); note: top concentration of the series differs between compounds; nearly all actives have a fitted effect of over 45% in size
Summary of the method: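 Wild-type HCT-116 cells, plated overnight at 37 C, exposed to compounds 2 hr at 37 C; luminogenic HDAC-Glo substrate then added 30 min at room temperature. Luminescence reports relative endogenous class I/II HDAC activity.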

[11] = qHTS assay to identify small molecule HDAC inhibitors - cell viability counter screen (AID 1259365)
Summary of the method: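 Measured quantity is CellTiter-Glo luminescence from wild-type HCT-116 cells after compound incubation of 2hr at 37C, 5% CO2; reagent developed 30min at room temperature.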

[12] = qHTS assay to identify small molecule antagonists of the sonic hedgehog signaling (Shh) pathway - cell viability counter screen (AID 1259367); note: nearly all actives have a fitted effect of over 55% in size
Summary of the method: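 Cells: 3T3 Gli1-Luc, 2,000/well, 4 hr pre-incubation. Compounds in DMSO, then conditioned medium. Incubation 24 hr, 37C, 5% CO2. CellTiter-Fluor at 23 hr, 1 hr, fluorescence.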

[13] = qHTS assay to identify small molecule agonists of the sonic hedgehog signaling (Shh) pathway (AID 1259368; calls by dose curve;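 note: NIH/3T3-derived 3T3Gli1-Luc cells carrying a stable Gli1-driven firefly luciferase reporter; series mostly up to about 92 µM; nearly all actives have a fitted effect of over 15% in size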)
Summary of the method: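 NIH/3T3-derived 3T3Gli1-Luc cells with stably integrated Gli1-driven firefly luciferase, 2,000 cells/well, compounds added after 4 hr. Incubated 24 hr at 37C, 5% CO2; luminescence read after 30 min with luciferase reagent at room temperature.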

[14] = qHTS assay to identify small molecule antagonists of the sonic hedgehog signaling (Shh) pathway (AID 1259369; calls by dose curve; note: nearly all actives have a fitted effect of over 45% in size)
Summary of the method: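 NIH/3T3-derived Gli1-Luc reporter cells plated 4 h, dosed with compound, then stimulated with conditioned medium for 24 h at 37 C. Firefly luciferase luminescence read after 30 min with detection reagent at room temperature.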

[15] = qHTS assay to identify small molecule agonists of the androgen receptor (AR) signaling pathway in the presence of an antagonist - cell viability counter screen (AID 1259379);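 note: MDA-kb2 human breast cancer cells carrying an MMTV luciferase reporter; series mostly up to about 92 µM; nearly all actives have a fitted effect of over 25% in size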
Summary of the method: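 MDA-kb2 cells (MMTV-luciferase, AR/GR), 3,000/well, 5 h attachment, then 3.0 µM nilutamide (final) and compounds at 15 concentrations. Viability by CellTiter-Fluor fluorescence after 16 h at 37 °C, 0% CO2, in the reporter wells.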

[16] = qHTS assay to identify small molecule phospholipidosis (PLD) inducers (AID 1259344; active = well fitted curve in the direction sought with a large enough effect; an effect the other way counts as inactive or inconclusive)
Summary of the method: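 Phospholipidosis is scored by imaging LipidTOX-stained pits in HepG2 cells exposed to compound for 24 h at 37 C; pit counts and integrated intensities per well and per cell serve as outputs.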

[17] = qHTS assay to identify small molecule agonists of the sonic hedgehog signaling (Shh) pathway - cell viability counter screen (AID 1259366); note: nearly all actives have a fitted effect of over 50% in size
Summary of the method: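 In quantitative high-throughput format, 3T3 Gli1-Luc cells were exposed to compounds for 24hr and multiplexed for viability using CellTiter-Fluor, incubated 1hr at 37C before the fluorescence read.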

[18] = qHTS assay to identify small molecule agonists of the estrogen receptor beta (ER-beta) signaling pathway - cell viability counter screen (AID 1259380); note: nearly all actives have a fitted effect of over 30% in size
Summary of the method: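 ER-beta-UAS-bla HEK293T cells in medium with 2% charcoal-stripped FBS, pre-incubated 6 hr, then treated 16 hr at 37C. Cytotoxicity read in the same wells by CellTiter-Glo luminescence after 30 min at room temperature.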

[19] = target: Estrogen receptor beta (Homo sapiens) (UniProt Q92731); assay: qHTS assay to identify small molecule agonists of the estrogen receptor beta (ER-beta) signaling pathway (AID 1259377; active = well fitted activation curve with a large enough effect in the signal ratio in the repeat runs, not every such curve was filed as active; the % refers to the signal ratio)
Summary of the method: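 Reporter cells (HEK293T, ER-beta-UAS-bla) receive compounds or DMSO after a 6 hr pre-incubation. They then incubate 16 hr at 37C/5% CO2, and fluorescence from LiveBLAzer B/G substrate is measured after 2 hours at room temperature.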

[20] = target: Estrogen receptor beta (Homo sapiens) (UniProt Q92731); assay: qHTS assay to identify small molecule antagonists of the estrogen receptor beta (ER-beta) signaling pathway (AID 1259378; active = well fitted inhibition curve with a large enough effect in the signal ratio in the repeat runs, not every such curve was filed as active; the % refers to the signal ratio)
Summary of the method: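 Antagonist mode: compounds added to beta-lactamase reporter HEK293T ER-beta-UAS cells stimulated with E2 (1nM final), 16 hr at 37C. LiveBLAzer B/G FRET substrate, 2 hours room temperature, fluorescence read-out.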
% is set by controls: 0 for no effect and ±100 for the full control effect.

Chain of Androgen receptor (Homo sapiens) (P10275 whole entry, looked up): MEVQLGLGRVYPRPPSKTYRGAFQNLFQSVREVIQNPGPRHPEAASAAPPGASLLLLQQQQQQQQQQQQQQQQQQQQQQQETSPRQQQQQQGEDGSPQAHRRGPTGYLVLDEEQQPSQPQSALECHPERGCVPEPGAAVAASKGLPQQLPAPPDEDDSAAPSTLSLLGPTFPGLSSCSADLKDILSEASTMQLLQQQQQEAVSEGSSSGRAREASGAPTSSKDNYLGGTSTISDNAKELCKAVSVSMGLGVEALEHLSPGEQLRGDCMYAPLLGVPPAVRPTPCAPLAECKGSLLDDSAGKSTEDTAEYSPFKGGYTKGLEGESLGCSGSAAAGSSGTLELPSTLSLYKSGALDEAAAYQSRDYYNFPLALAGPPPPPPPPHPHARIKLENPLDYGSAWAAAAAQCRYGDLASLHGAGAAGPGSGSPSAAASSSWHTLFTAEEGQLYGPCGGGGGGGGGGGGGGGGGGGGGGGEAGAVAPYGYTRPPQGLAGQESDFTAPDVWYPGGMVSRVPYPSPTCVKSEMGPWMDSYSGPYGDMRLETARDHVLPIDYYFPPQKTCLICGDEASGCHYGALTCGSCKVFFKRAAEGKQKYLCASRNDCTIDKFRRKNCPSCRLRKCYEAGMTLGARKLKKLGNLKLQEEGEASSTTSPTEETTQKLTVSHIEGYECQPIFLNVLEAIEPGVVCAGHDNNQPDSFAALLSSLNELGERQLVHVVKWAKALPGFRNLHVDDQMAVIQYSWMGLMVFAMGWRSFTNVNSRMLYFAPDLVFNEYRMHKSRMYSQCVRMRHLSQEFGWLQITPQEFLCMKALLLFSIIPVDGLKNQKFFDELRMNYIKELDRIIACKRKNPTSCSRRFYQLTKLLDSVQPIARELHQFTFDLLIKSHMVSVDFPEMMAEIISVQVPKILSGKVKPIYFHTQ
Chain of Estrogen receptor (Homo sapiens) (P03372 whole entry, looked up): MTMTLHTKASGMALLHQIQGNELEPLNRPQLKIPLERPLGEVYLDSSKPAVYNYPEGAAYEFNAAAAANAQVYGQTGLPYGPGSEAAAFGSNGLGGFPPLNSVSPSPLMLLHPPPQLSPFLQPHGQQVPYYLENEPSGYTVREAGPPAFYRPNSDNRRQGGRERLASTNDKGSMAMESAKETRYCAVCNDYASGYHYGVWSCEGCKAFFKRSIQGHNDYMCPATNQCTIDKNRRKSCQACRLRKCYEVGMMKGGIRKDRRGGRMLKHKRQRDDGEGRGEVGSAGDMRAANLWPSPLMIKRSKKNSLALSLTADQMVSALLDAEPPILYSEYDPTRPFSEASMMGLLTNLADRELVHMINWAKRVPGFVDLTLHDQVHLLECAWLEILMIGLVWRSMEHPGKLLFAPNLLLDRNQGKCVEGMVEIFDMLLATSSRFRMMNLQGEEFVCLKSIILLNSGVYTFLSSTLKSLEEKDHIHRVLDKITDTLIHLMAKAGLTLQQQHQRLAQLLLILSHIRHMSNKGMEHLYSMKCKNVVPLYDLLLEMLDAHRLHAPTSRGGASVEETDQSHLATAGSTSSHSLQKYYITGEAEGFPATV
Chain of Estrogen receptor beta (Homo sapiens) (Q92731 whole entry, looked up): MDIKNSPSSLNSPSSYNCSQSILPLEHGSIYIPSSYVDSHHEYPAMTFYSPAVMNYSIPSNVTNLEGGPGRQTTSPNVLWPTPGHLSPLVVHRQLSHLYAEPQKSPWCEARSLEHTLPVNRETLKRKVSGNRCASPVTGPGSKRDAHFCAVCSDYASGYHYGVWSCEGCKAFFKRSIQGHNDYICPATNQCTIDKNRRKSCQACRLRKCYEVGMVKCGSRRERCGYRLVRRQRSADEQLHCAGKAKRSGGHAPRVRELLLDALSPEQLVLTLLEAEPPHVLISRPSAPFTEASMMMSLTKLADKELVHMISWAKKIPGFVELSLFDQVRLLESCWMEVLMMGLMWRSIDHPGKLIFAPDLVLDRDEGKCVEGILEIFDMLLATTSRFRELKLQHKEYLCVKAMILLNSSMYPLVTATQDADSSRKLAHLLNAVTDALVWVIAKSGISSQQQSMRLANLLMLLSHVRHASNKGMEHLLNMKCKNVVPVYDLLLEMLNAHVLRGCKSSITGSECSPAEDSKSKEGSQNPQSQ

[Cl][Sc]([Cl])[Cl]
inactive: Potency [1] | Potency [2] | Potency [3] | Potency [4] | Potency [5] | Potency [6] | Potency [7] | Potency [8] | Potency [9] | Potency [10] | Potency [11] | Potency [12] | Potency [13] | Potency [14] | Potency [15]

O=C(O)C[C@H](O)C[C@H](O)/C=C/c1c(C2CC2)nc2ccccc2c1-c1ccc(F)cc1
inactive: activity change, negative = cytotoxicity [1] -0.416% [at 15.8 µM] | activity change, negative = cytotoxicity [2] 5.42% [at 15.8 µM] | activity change [3] 2.31% [at 15.8 µM, active compounds read high] | activity change, negative = cytotoxicity [4] -0.353% [at 15.8 µM] | cytotoxicity increase [5] -9.83% [at 15.8 µM] | activity change, negative = cytotoxicity [6] 6.55% [at 19 µM] | viability change, negative = cytotoxic [7] -6.18% [at 19 µM] | activity change, negative = inhibition [9] 17.2% [at 19 µM] | Potency [16] | activity change, negative = cytotoxicity [11] 0.738% [at 19 µM] | viability change, negative = cytotoxic [17] -7.99% [at 19 µM] | viability change, negative = cytotoxic [12] -0.451% [at 19 µM] | activity change [13] -2.24% [at 18.9 µM, active compounds read high] | activity change, negative = inhibition [14] -28% [at 19 µM] | activity change, negative = cytotoxicity [15] 0.182% [at 19 µM]

CC1CCC(C(C)(C)O)CC1 (centres undefined)
inactive: Potency [1] | Potency [2] | Potency [3] | Potency [4] | Potency [5] | Potency [6] | Potency [7] | Potency [8] | Potency [10] | Potency [11] | Potency [17] | Potency [12] | Potency [13] | Potency [14] | Potency [15]

N#Cc1ccc(C/C(=N/NC(=O)Nc2ccc(OC(F)(F)F)cc2)c2cccc(C(F)(F)F)c2)cc1
inactive: Potency [1] | Potency [2] | Potency [3] | Potency [4] | Potency [5] | Potency [6] | Potency [7] | Potency [8] | Potency [9] | Potency [10] | Potency [11] | Potency [17] | Potency [12] | Potency [13] | Potency [15] | Potency [18]

C=CC(=O)O[C@H]1C[C@@H]2CC[C@@]1(C)C2(C)C
inactive: Potency [1] | Potency [2] | Potency [3] | Potency [4] | Potency [5] | Potency [6] | Potency [7] | Potency [9] | Potency [11] | Potency [17] | Potency [12] | Potency [13] | outcome [19] | Potency [20] | Potency [15]

CC(C)(C)c1cc(CCC(=O)OCCSCCOC(=O)CCc2cc(C(C)(C)C)c(O)c(C(C)(C)C)c2)cc(C(C)(C)C)c1O
inactive: Potency [1] | Potency [2] | Potency [3] | Potency [4] | Potency [5] | Potency [6] | Potency [7] | Potency [9] | Potency [10] | Potency [11] | Potency [17] | Potency [12] | Potency [13] | Potency [14] | outcome [19] | Potency [20] | Potency [15] | Potency [18]

O=[N+]([O-])c1ccc(CO)cc1
inactive: Potency [1] | Potency [2] | Potency [3] | Potency [4] | Potency [5] | Potency [6] | Potency [7] | Potency [9] | Potency [10] | Potency [11] | Potency [17] | Potency [12] | Potency [13] | Potency [14] | outcome [19] | Potency [20] | Potency [15] | Potency [18]

CCC(=O)OC/C=C(\C)CCC=C(C)C
inactive: Potency [1] | Potency [2] | Potency [3] | Potency [4] | Potency [5] | Potency [6] | Potency [7] | Potency [8] | Potency [9] | Potency [10] | Potency [11] | Potency [17] | Potency [12] | Potency [13] | Potency [14] | Potency [15] | Potency [18]

ClC(c1ccccc1)(c1ccccc1)c1ccccc1
inactive: Potency [1] | Potency [2] | Potency [3] | Potency [4] | Potency [5] | Potency [6] | Potency [7] | Potency [10] | Potency [11] | Potency [17] | Potency [12] | Potency [13] | Potency [14] | Potency [15]

Cn1c(=O)[nH]c2ncn(C)c2c1=O
inactive: Potency [1] | Potency [2] | Potency [3] | Potency [4] | Potency [5] | Potency [6] | Potency [7] | Potency [8] | Potency [9] | Potency [10] | Potency [11] | Potency [17] | Potency [12] | Potency [13] | Potency [14] | Potency [15] | Potency [18]

Cc1cccc(C)c1C
inactive: Potency [1] | Potency [2] | Potency [3] | Potency [4] | Potency [5] | Potency [6] | Potency [7] | Potency [10] | Potency [11] | Potency [17] | Potency [12] | Potency [13] | Potency [14] | Potency [15] | Potency [18]

COC(=O)c1ccc([N+](=O)[O-])cc1
inactive: Potency [1] | Potency [2] | Potency [3] | Potency [4] | Potency [5] | Potency [6] | Potency [7] | Potency [8] | Potency [10] | Potency [11] | Potency [17] | Potency [12] | Potency [13] | Potency [14] | Potency [15] | Potency [18]

O=C1CCC/C=C\CCCCCCCCCC1
inactive: Potency [1] | Potency [2] | Potency [3] | Potency [4] | Potency [5] | Potency [6] | Potency [7] | Potency [10] | Potency [11] | Potency [17] | Potency [13] | outcome [19] | Potency [20]
